The whole screen tested about 100,000 compounds, of which about 770 (0.77%) were called active. The sample holds actives, similar compounds and a random draw of the others, so the mix is not that of the screen. Unmarked numbers belong to inactive results. Rule as the data show it: active = inhibition above about 50%; inactive = the rest.
Each compound was assayed against Gag-Pol polyprotein (Human immunodeficiency virus type 1 group M subtype B (isolate HXB2)) (UniProt P04585) (assay: RNase H inhibition, HIV 1 Gag Pol polyprotein, FRET biochemical assay, screening (AID 372)). Settings: HIV-1 RT RNase H, FRET RNA/DNA substrate fluorescence; at 10 µM; active compounds read high.

SMILES | inhibition
O=C(O)c1ccc2c3c(cccc13)C(=O)N(c1ccccc1)C2=O | 21%
O=C(/C=C/c1cccc([N+](=O)[O-])c1)Nc1ccc(-c2nc3ccccc3o2)c(O)c1 | 14%
COc1cccc(C(=O)Nc2ccc(O)c(-c3nc4cc(C)ccc4o3)c2)c1 | 5%
COc1ccc(/C=C/C(=O)Nc2ccc(I)cc2)cc1OC | 16%
Cc1cc(C)c2oc(-c3ccc(C)c(NC(=S)NC(=O)c4cccc(F)c4)c3)nc2c1 | 0%
COc1ccc(CNC(=O)C(=O)Nc2ccccc2F)cc1 | 15%
Cc1ccc(-c2oc3ccccc3c(=O)c2O)cc1 | 3%
O=C(Nc1ccc(N2CCCCC2)cc1)c1ccc(-c2ccccc2)cc1 | 28%
O=S(=O)(Nc1ccc(F)cc1F)c1ccc2ccccc2c1 | 15%
CCOC(=O)c1ccc(NC(=O)Nc2nc(-c3ccccc3)cs2)cc1 | 0%
O=C(NC(=S)Nc1cccc(-c2nc3cc(Cl)cc(Cl)c3o2)c1)c1ccccc1Cl | 19%
COc1ccc(C(=O)NC(=S)Nc2cccc(-c3nc4cc(Cl)ccc4o3)c2)cc1[N+](=O)[O-] | 23%
CCOC(=O)c1c(NC(C)=O)sc2c1CCc1ccccc1-2 | 1%
COc1ccccc1/C=C/C(=O)c1c(-c2ccccc2)c2cc(C)ccc2[nH]c1=O | 59% (active)
O=C(/C=C/c1ccc(Cl)cc1)Nc1ccc(-c2nc3ccccc3o2)cc1 | 52% (active)
Cc1ccc(-n2c(C)cc(/C=N/NC(N)=S)c2C)cc1 | 15%
O=Cc1ccc(OCc2ccc([N+](=O)[O-])cc2)cc1 | 16%
COc1cccc(/C=C2/SC(NC(C)=O)=NC2=O)c1OC | 8%
COc1cc(/C=C2/C(=O)NN(c3ccc(C)c(C)c3)C2=O)ccc1O | 25%
O=C(Nc1sc2c(c1C(=O)Nc1ccccc1)CCCCC2)c1ccc([N+](=O)[O-])cc1 | 27%
O=C(Cc1ccc(Cl)cc1)Nc1ccc2oc(-c3ccc(F)cc3)nc2c1 | 54% (active)
O=C(/C=C/c1ccc(-c2ccc(Cl)cc2)o1)c1ccccc1 | 20%
Cc1cccc2c(Nc3ccccc3)c3ccccc3nc12 | 17%

SMILES | inhibition
Cc1ccc(N2C(=O)NC(=O)/C(=C/c3ccc(O)c(O)c3)C2=O)cc1 | 33%
CCCOC(=O)c1ccc(NC(=O)c2ccc([N+](=O)[O-])o2)cc1 | 7%
Cc1ccc(C(=O)OCC(=O)c2ccc(Br)cc2)cc1[N+](=O)[O-] | 0%
O=C(NC(=S)Nc1ccc(-c2nc3ccccc3s2)cc1)c1ccc([N+](=O)[O-])cc1 | 38%
COc1ccc(/C=C2\SC(=S)N(CCC(=O)OC3CCCCC3)C2=O)cc1 | 4%
CCCN(CCC)CCCNC(=O)/C=N\O | 6%
COc1ccc(N2C(=O)/C(=C/c3ccc(-c4ccccc4[N+](=O)[O-])o3)SC2=S)cc1 | 26%
Cc1ccc(-c2c3c([nH]c(=S)c2C#N)CCCC3)o1 | 8%
O=C(N/N=C/c1ccc([N+](=O)[O-])cc1)c1ccccn1 | 7%
N#Cc1c(SCC(=O)c2ccc(Cl)cc2)nc2c(c1-c1ccco1)CCCC2 | 12%
O=C(Nc1ccc(-c2ccc(Cl)cc2)cc1)C1CC1 | 6%
CCCC(=O)Nc1ccc(N2CCOCC2)c(Cl)c1 | 0%
CCOc1ccc(OCCOCCOc2ccccc2Cl)cc1 | 8%
CCN(CC)c1nc(-c2ccccc2)c2cc(Cl)ccc2n1 | 12%
CCOc1ccc(C(=O)NC(=S)Nc2ccc(Cl)cn2)cc1Cl | 60% (active)
O=C(Nc1ccc2oc(-c3ccccc3)nc2c1)c1ccc2ccccc2c1 | 19%
N#C/C(=C/c1cn(-c2ccccc2)nc1-c1cc2ccccc2oc1=O)C(N)=O | 8%
CCC(OC(=O)CN1C(=O)C(=O)c2ccccc21)C(=O)Nc1ccc(S(N)(=O)=O)cc1 (configuration not stated) | 12%
O=c1/c(=C/c2ccc(-c3ccccc3Cl)o2)sc2nc3ccccc3n12 | 3%
COc1cccc(C(=O)NCc2ccccc2OC)c1 | 2%
O=C(COc1ccccc1)Nc1cc(C(F)(F)F)cc(C(F)(F)F)c1 | 0%
O=C(c1nn2c(C(F)(F)F)cc(-c3cccs3)nc2c1Br)N1CCOCC1 | 0%
CN1c2ccccc2-c2ccccc2C12C=Cc1cc(Br)cc(Br)c1O2 (configuration not stated) | 17%

SMILES | inhibition
O=C(N/N=C/c1cc([N+](=O)[O-])ccc1Cl)c1ccc(O)cc1 | 10%
O=C(Nc1ccc2oc(-c3ccc(F)cc3)nc2c1)c1ccc(Cl)c([N+](=O)[O-])c1 | 11%
O=C(O)c1ccc(-c2cc(Cl)ccc2Cl)o1 | 0%
COc1ccc(C(=O)/C=C/c2ccc(NC(=O)c3ccc(I)cc3)cc2)cc1 | 60% (active)
O=C(COc1ccccc1[N+](=O)[O-])Nc1ccc2oc(-c3cccc4ccccc34)nc2c1 | 13%
O=C(/C=C/c1ccco1)Nc1ccc(C(=O)Nc2cccc(-c3nc4ccccc4o3)c2)cc1 | 55% (active)
O=[N+]([O-])c1cc(C=Nn2c(-c3ccc(Cl)cc3Cl)n[nH]c2=S)ccc1Cl | 37%
COc1cc(/C=C2/C(=O)NC(=O)N(Cc3ccco3)C2=O)ccc1OCC(N)=O | 0%
N#C/C(=C\c1ccc(OC(=O)c2ccco2)cc1)C(=O)Nc1ccccc1Br | 50% (active)
Cc1ccc([N+](=O)[O-])cc1-c1[nH]c(-c2cccc(O)c2)nc1-c1ccccc1 | 32%
O=C(/C=C/c1ccc(-c2cc(Cl)cc(Cl)c2)o1)c1ccccc1 | 51% (active)
CCOc1ccccc1OCCCCOc1cc(C)ccc1Cl | 5%
Cc1cccc(NC(=O)/C(=C/c2ccc(Br)cc2)NC(=O)c2ccccc2)c1 | 51% (active)
O=C(Nc1ccc(OC(F)(F)F)cc1)c1cccc(OCc2ccccc2)c1 | 0%
CSC1=C(C#N)C(c2ccc(Cl)cc2)C(C(C)=O)=C(C)N1 (configuration not stated) | 2%
Cc1ccc(S(=O)(=O)/N=C2/C=C(Br)C(=O)c3ccccc32)cc1 | 32%
Cc1cc(C)c(NC(=O)COc2ccccc2[N+](=O)[O-])c(C)c1 | 5%
O=C(CN1C(=O)c2cccc3cccc(c23)C1=O)OCc1ccc2c(c1)OCO2 | 53% (active)
Cc1nnc(C)n1/N=C/c1ccc(Cl)cc1 | 2%
CN(C)c1ccc(C(c2c[nH]c3ccccc23)c2c[nH]c3ccccc23)cc1 | 23%
CCOC(=O)c1c(C)oc2ccc(NS(=O)(=O)c3cc(C)ccc3C)cc12 | 22%
COc1ccc(C(=O)/C=C/c2ccc(-c3cc(Cl)ccc3Cl)o2)cc1 | 15%
O=C(Nc1cccc2ccccc12)c1ccccc1[N+](=O)[O-] | 5%

SMILES | inhibition
O=C(O)COc1ccc(N2C(=O)C=CC2=O)cc1 | 35%
Cc1ccc([N+](=O)[O-])cc1/C=C1/C=C(c2ccccc2)OC1=O | 57% (active)
COc1ccc(Cl)cc1C(=O)Nc1sc(C)c(C)c1C#N | 74% (active)
COc1ccc(N/C(C)=C/C(=O)ONC(=O)c2ccccc2)cc1 | 5%
C=CCNC(=O)CN(c1cccc(OC)c1)S(=O)(=O)c1ccccc1 | 0%
CCC(Oc1ccccc1)C(=O)Nc1cc(OC)c(Cl)cc1OC (configuration not stated) | 12%
CC/C(=C1\C(=O)N(c2nc3ccccc3s2)N=C1C(F)(F)F)N1CCCCC1 | 5%
O=C(Nc1ccc(Cl)cc1)c1ccc(Br)o1 | 8%
N#C/C(=C/c1ccc(Cl)cc1)C(=O)Nc1ccc(O)cc1 | 60% (active)
O=C1NC(=O)N(c2cccc3ccccc23)C(=O)/C1=C/c1ccc(O)c(O)c1 | 22%
CCC(C)c1ccc(NC(=S)NC(=O)c2ccc(OC)c(Br)c2)cc1 (configuration not stated) | 9%
O=C1C=C/C(=N\S(=O)(=O)c2ccc(Cl)c([N+](=O)[O-])c2)c2ccccc21 | 34%
COc1ccc(-c2cc(-c3ccc(OC)cc3)c(C#N)c(SCC(=O)c3ccc(C)cc3)n2)cc1 | 17%
CCOC(=O)c1c(NC(=O)c2sc3cc(C)ccc3c2Cl)sc(C(N)=O)c1C | 10%
O=C(Nc1cccc(Cl)c1)OCCOc1ccccc1 | 48%
Cc1ccc(N(CC(=O)NCc2cccnc2)S(=O)(=O)c2ccc(F)cc2)cc1 | 2%
CC(=O)N1c2ccccc2NC2=C(C(=O)CC(c3ccccc3)C2)C1c1cccnc1 (configuration not stated) | 7%
CN1C(=O)NC(=O)/C(=C/c2ccc(-c3ccc([N+](=O)[O-])cc3Cl)o2)C1=O | 55% (active)
Cc1cc(/C=C2/SC(=S)NC2=O)c(C)n1-c1ccc(Cl)c(Cl)c1 | 53% (active)
COc1ccc(C(=O)Nc2ccc(NC(=O)c3ccc(NC(=O)c4ccc(OC)cc4)cc3)cc2)cc1 | 8%
Cc1ccc([N+](=O)[O-])cc1NC(=O)c1cccc2c1C(=O)c1ccccc1-2 | 0%
Oc1c(Br)ccc(Cl)c1C=Nc1cccc2nsnc12 | 8%
COc1cc(/C=C2\NC(=S)NC2=O)ccc1OCc1c(C)no[n+]1[O-] | 53% (active)

— PubChem BioAssay AID372 (MTDP, 2006)
